Laboratory results from PubChem BioAssay AID1159580 (chemical genetic matrix, 2015).
About 2,000 (36%) of roughly 5,500 compounds were called active. Inconclusive results (about 18%) are left out. No stated cut-off is given here; in the data, active means normalized growth mostly below about 0.91 (no sharp cut-off); inconclusive means no clear call, values can overlap the other calls; inactive means mostly above about 0.92. This is one part of the list.

Assay: chemical genetic growth profiling, strain panel (AID 1159580);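 further: tested at 20 µM; growth read once vehicle control cultures reached saturation at 30 °C; 1 = growth at the plate median or of vehicle wells; lower values mean less growth of the strain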
Conditions: growth OD
[1] = S. cerevisiae deletion strains, locus YHR030C, strain SLT2, hits give low values
[2] = S. cerevisiae deletion strains, locus YJL095W, strain BCK1, hits give low values

Measured: normalized growth

O=C1CN=C(c2ccccc2Cl)c2cc([N+](=O)[O-])ccc2N1
inactive: [1] 0.869 | S. cerevisiae deletion strains, locus YHR079C, strain IRE1, hits give low values 0.965 | [2] 0.981 | S. cerevisiae deletion strains, locus YJR066W, strain TOR1, hits give low values 0.945 | S. cerevisiae deletion strains, locus YLR113W, strain HOG1, hits give low values 0.963 | S. cerevisiae deletion strains, locus YNL183C, strain NPR1, hits give low values 0.9 | S. cerevisiae deletion strains, locus YOR231W, strain MKK1, hits give low values 0.962 | S. cerevisiae deletion strains, locus YPL256C, strain CLN2, hits give low values 0.924

COC(=O)c1c(C)cc(OC(=O)c2c(C)c(Cl)c(O)c(C=O)c2O)c(C)c1O
inactive: S. cerevisiae deletion strains, locus YAL013W, strain DEP1, hits give low values 1 | S. cerevisiae deletion strains, locus YBR021W, strain FUR4, hits give low values 1 | S. cerevisiae deletion strains, locus YBR229C, strain ROT2, hits give low values 1 | S. cerevisiae deletion strains, locus YCL029C, strain bik1, hits give low values 0.985 | S. cerevisiae deletion strains, locus YDL035C, strain GPR1, hits give low values 1.01 | S. cerevisiae deletion strains, locus YDL074C, strain BRE1, hits give low values 1 | S. cerevisiae deletion strains, locus YDL101C, strain DUN1, hits give low values 0.978 | S. cerevisiae deletion strains, locus YDL134C, strain PPH21, hits give low values 0.994 | S. cerevisiae deletion strains, locus YDL185W, strain tfp1, hits give low values 0.963 | S. cerevisiae deletion strains, locus YDL192W, strain arf1, hits give low values 0.993 | S. cerevisiae deletion strains, locus YDR101C, strain arx1, hits give low values 0.995 | S. cerevisiae deletion strains, locus YDR150W, strain NUM1, hits give low values 0.984 | S. cerevisiae deletion strains, locus YDR162C, strain NBP2, hits give low values 0.997 | S. cerevisiae deletion strains, locus YDR318W, strain mcm21, hits give low values 0.99 | S. cerevisiae deletion strains, locus YDR388W, hits give low values 0.985 | S. cerevisiae deletion strains, locus YDR502C, strain sam2, hits give low values 0.984 | S. cerevisiae deletion strains, locus YEL061C, strain CIN8, hits give low values 0.99 | S. cerevisiae deletion strains, locus YER110C, hits give low values 0.989 | S. cerevisiae deletion strains, locus YER155C, strain BEM2, hits give low values 1 | S. cerevisiae deletion strains, locus YER167W, strain BCK2, hits give low values 1 | S. cerevisiae deletion strains, locus YGL078C, strain dbp3, hits give low values 0.984 | S. cerevisiae deletion strains, locus YGL086W, strain mad1, hits give low values 0.993 | S. cerevisiae deletion strains, locus YGL248W, strain PDE1, hits give low values 0.979 | S. cerevisiae deletion strains, locus YGR078C, strain PAC10, hits give low values 0.988 | S. cerevisiae deletion strains, locus YGR135W, strain pre9, hits give low values 0.982 | S. cerevisiae deletion strains, locus YGR229C, strain SMI1, hits give low values 0.971 | S. cerevisiae deletion strains, locus YGR252W, strain gcn5, hits give low values 1 | [1] 0.993 | S. cerevisiae deletion strains, locus YHR079C, strain IRE1 (second series), hits give low values 0.987 | S. cerevisiae deletion strains, locus YHR094C, strain hxt1, hits give low values 0.987 | S. cerevisiae deletion strains, locus YHR129C, strain ARP1, hits give low values 1 | S. cerevisiae deletion strains, locus YHR200W, strain rpn10, hits give low values 0.985 | S. cerevisiae deletion strains, locus YIL066C, strain RNR3, hits give low values 0.973 | S. cerevisiae deletion strains, locus YIL073C, strain SPO22, hits give low values 0.906 | S. cerevisiae deletion strains, locus YIL125W, strain kgd1, hits give low values 1 | S. cerevisiae deletion strains, locus YIR030C, strain dcg1, hits give low values 0.983 | [2] 1.01 | S. cerevisiae deletion strains, locus YJL134W, strain LCB3, hits give low values 0.989 | S. cerevisiae deletion strains, locus YJL168C, strain set2, hits give low values 0.992 | S. cerevisiae deletion strains, locus YJL187C, strain SWE1 (second series), hits give low values 0.983 | S. cerevisiae deletion strains, locus YJR043C, strain POL32, hits give low values 1 | S. cerevisiae deletion strains, locus YJR075W, strain HOC1, hits give low values 1 | S. cerevisiae deletion strains, locus YKL009W, strain mrt4, hits give low values 0.984 | S. cerevisiae deletion strains, locus YKL068W, hits give low values 0.984 | S. cerevisiae deletion strains, locus YKL085W, strain MDH1 (second series), hits give low values 0.996 | S. cerevisiae deletion strains, locus YKL085W, strain MDH1, hits give low values 0.996 | S. cerevisiae deletion strains, locus YKL190W, strain CNB1, hits give low values 0.992 | S. cerevisiae deletion strains, locus YKR001C, strain vps1, hits give low values 0.989 | S. cerevisiae deletion strains, locus YLR039C, strain RIC1, hits give low values 1 | S. cerevisiae deletion strains, locus YLR058C, strain SHM2, hits give low values 0.988 | S. cerevisiae deletion strains, locus YLR102C, strain apc9, hits give low values 0.982 | S. cerevisiae deletion strains, locus YLR262C, strain YPT6, hits give low values 0.968 | S. cerevisiae deletion strains, locus YLR268W, strain sec22, hits give low values 0.972 | S. cerevisiae deletion strains, locus YLR330W, strain CHS5, hits give low values 0.993 | S. cerevisiae deletion strains, locus YLR342W, strain FKS1 (second series), hits give low values 0.979 | S. cerevisiae deletion strains, locus YLR371W, strain rom2, hits give low values 0.98 | S. cerevisiae deletion strains, locus YLR418C, strain cdc73, hits give low values 1 | S. cerevisiae deletion strains, locus YML016C, strain PPZ1, hits give low values 0.992 | S. cerevisiae deletion strains, locus YML032C, strain rad52, hits give low values 0.981 | S. cerevisiae deletion strains, locus YML124C, strain tub3, hits give low values 0.985 | S. cerevisiae deletion strains, locus YMR078C, strain ctf18, hits give low values 0.981 | S. cerevisiae deletion strains, locus YMR223W, strain ubp8, hits give low values 0.979 | S. cerevisiae deletion strains, locus YMR263W, strain SAP30, hits give low values 0.971 | S. cerevisiae deletion strains, locus YMR307W, strain GAS1, hits give low values 0.972 | S. cerevisiae deletion strains, locus YNL067W, strain RPL9B, hits give low values 0.995 | S. cerevisiae deletion strains, locus YNL128W, strain TEP1, hits give low values 0.998 | S. cerevisiae deletion strains, locus YNL153C, strain GIM3, hits give low values 0.986 | S. cerevisiae deletion strains, locus YNL233W, strain BNI4, hits give low values 0.989 | S. cerevisiae deletion strains, locus YNL250W, strain rad50, hits give low values 0.997 | S. cerevisiae deletion strains, locus YNL271C, strain bni1, hits give low values 0.996 | S. cerevisiae deletion strains, locus YNL298W, strain CLA4, hits give low values 0.98 | S. cerevisiae deletion strains, locus YNL307C, strain MCK1, hits give low values 0.98 | S. cerevisiae deletion strains, locus YNL322C, strain KRE1, hits give low values 1 | S. cerevisiae deletion strains, locus YNR052C, strain pop2, hits give low values 0.979 | S. cerevisiae deletion strains, locus YOL006C, strain TOP1, hits give low values 1.03 | S. cerevisiae deletion strains, locus YOL012C, strain htz1 0.881 | S. cerevisiae deletion strains, locus YOL147C, strain pex11, hits give low values 0.981 | S. cerevisiae deletion strains, locus YOR061W, strain CKA2, hits give low values 0.999 | S. cerevisiae deletion strains, locus YOR069W, strain VPS5, hits give low values 0.986 | S. cerevisiae deletion strains, locus YOR136W, strain idh2, hits give low values 0.993 | S. cerevisiae deletion strains, locus YOR144C, strain elg1, hits give low values 0.978 | S. cerevisiae deletion strains, locus YOR184W, strain ser1, hits give low values 0.976 | S. cerevisiae deletion strains, locus YOR316C, strain cot1, hits give low values 0.996 | S. cerevisiae deletion strains, locus YPL055C, strain LGE1, hits give low values 0.984 | S. cerevisiae deletion strains, locus YPL241C, strain CIN2, hits give low values 0.989 | S. cerevisiae deletion strains, locus YPR119W, strain clb2, hits give low values 0.975 | S. cerevisiae deletion strains, locus YPR141C, strain kar3, hits give low values 0.986 | S. cerevisiae deletion strains, locus YPR163C, strain tif3, hits give low values 0.977 | S. cerevisiae deletion strains, locus YPR167C, strain met16, hits give low values 0.993 | S. cerevisiae deletion strains, strain wtn01, hits give low values 0.975 | S. cerevisiae strains, strain wild type, hits give low values 1.01
